The full ranking holds about 33,000 sequences; the median of “E-score (-0.5 to 0.5)” is about -0.043, and the highest 2% start at about 0.37. The list comes from a sample in which the highest values are over-represented; it also holds similar and randomly drawn sequences.
The sequences below were run against T1, Upc2 (UniProt Q12151) (assay: PBM E-score (8-mer binding enrichment) (E-score (-0.5 to 0.5)); higher = stronger / more preferred TF binding). Settings: protein concentration: 200 nM; construct: GST-full length.
T1 sequence: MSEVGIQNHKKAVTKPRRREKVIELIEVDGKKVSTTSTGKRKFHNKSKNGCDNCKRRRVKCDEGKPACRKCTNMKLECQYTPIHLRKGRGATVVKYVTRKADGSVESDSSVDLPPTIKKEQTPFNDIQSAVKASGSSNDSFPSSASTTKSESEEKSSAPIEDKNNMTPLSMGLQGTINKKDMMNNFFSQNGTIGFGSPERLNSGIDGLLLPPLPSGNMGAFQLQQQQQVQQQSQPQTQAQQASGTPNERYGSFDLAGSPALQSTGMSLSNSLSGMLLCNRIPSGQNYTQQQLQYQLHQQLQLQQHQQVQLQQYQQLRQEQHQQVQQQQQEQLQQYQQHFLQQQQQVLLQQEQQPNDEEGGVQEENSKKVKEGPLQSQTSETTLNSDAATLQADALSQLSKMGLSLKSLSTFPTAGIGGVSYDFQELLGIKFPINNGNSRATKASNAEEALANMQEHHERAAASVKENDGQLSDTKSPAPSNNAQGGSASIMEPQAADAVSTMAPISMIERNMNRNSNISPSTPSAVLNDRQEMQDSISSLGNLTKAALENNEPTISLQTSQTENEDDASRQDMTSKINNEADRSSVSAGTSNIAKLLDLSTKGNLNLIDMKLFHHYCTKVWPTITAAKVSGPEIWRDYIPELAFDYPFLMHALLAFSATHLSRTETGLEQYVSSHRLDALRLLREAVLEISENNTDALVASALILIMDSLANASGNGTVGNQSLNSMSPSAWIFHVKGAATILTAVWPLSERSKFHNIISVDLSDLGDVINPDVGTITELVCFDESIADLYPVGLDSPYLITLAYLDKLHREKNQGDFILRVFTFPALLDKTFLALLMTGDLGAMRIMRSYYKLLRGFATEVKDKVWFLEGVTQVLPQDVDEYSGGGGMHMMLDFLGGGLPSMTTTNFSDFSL
How it was run: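 Masliner-normalised scans of fluorescent anti-GST signal were the basis for scoring. That signal came from GST-tagged yeast transcription factors applied at about 100-200 nM to double-stranded universal all-10-mer Agilent arrays on fresh or once-stripped slides. Each ungapped eight-base word, pooled with its reverse complement, received an E-score from the Universal PBM Analysis Suite.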

Row | Sequence | PBM E-score
1 | GAGTGTGA | 0.156
2 | GGAACGTA | 0.282
3 | AGTTACGC | 0.0981
4 | GGTTGACA | -0.0866
5 | TCATACGA | 0.469
6 | CACGATGC | 0.0841
7 | AAGTCGTG | -0.0736
8 | ACGAAAGG | 0.32
9 | AGAGGCCT | -0.0685
10 | ACCGAGGT | 0.169
11 | CGAAACGC | 0.15
12 | TGAAGGCA | -0.0834
13 | AAGATACG | 0.349
14 | CTTCGTAA | 0.427
15 | AAATGAAC | 0.118
16 | AACGACGC | 0.442
17 | TACTCAGA | -0.0518
18 | TCGTTAAA | 0.466
19 | GGTTTATA | 0.144
20 | CAGTACGG | 0.257
21 | ACGACTCA | 0.29
22 | AGCAAGGA | -0.0783
23 | AACGATGC | 0.352
24 | TCGTACCA | 0.476
25 | GACTCGCA | -0.0142

Row | Sequence | PBM E-score
26 | GCAAGCGA | 0.174
27 | AACGAGAC | 0.437
28 | TACGATAA | 0.416
29 | ACGAGTCG | 0.384
30 | CTTTTATC | 0.00372
31 | GTTGTTTA | 0.0127
32 | CAGTTGTC | -0.147
33 | GAGGTCAA | -0.0747
34 | CCACGATA | -0.0526
35 | GGCAGGAA | -0.24
36 | AACTCCAC | 0.00868
37 | GACGACAA | 0.0707
38 | CGTTGCTA | 0.0827
39 | GTTTACTA | 0.224
40 | ATAAACGC | 0.344
41 | TAGAACCA | -0.0454
42 | GGAACGCA | 0.174
43 | GGTAGTTA | -0.14
44 | AGCCGTAC | 0.346
45 | AGGGTGAC | -0.128
46 | ATATAAAC | 0.187
47 | ATACGGTG | 0.408
48 | ATCAAAAC | 0.0147
49 | GGGTATAA | -0.0582
50 | ACTTCAGC | -0.178

Row | Sequence | PBM E-score
51 | GGAAACGA | 0.428
52 | GTAATATA | 0.197
53 | CGTCGAAC | 0.0511
54 | AACATACC | 0.16
55 | AATCGTCC | -0.0549
56 | AGGTATAC | 0.339
57 | GATGAGGA | -0.0777
58 | ATCACAGA | -0.155
59 | AACGGAAA | 0.216
60 | TGTTAGAA | -0.177
61 | GCAGTAGC | -0.174
62 | CAAGCTTG | -0.233
63 | ATTCGTGC | -0.094
64 | AGTGAAAC | -0.0497
65 | AGATCGTC | -0.141
66 | CATCGATC | -0.0852
67 | CACGATAA | 0.074
68 | CGGTCGTA | 0.442
69 | CTTGAAGC | -0.183
70 | GCTACGAA | 0.395
71 | AGTGTCAG | -0.0575
72 | CCTTGCAA | -0.115
73 | ACGTTTTA | 0.188
74 | ATGTGAAC | 0.00151
75 | AGAAGTTG | 0.0297

Row | Sequence | PBM E-score
76 | ATCGATGA | -0.0519
77 | AGTCTATC | -0.159
78 | TACGTACA | 0.341
79 | ACTCTGGG | -0.181
80 | CTCTACGC | 0.0628
81 | AAACGACC | 0.458
82 | GTAAACCA | 0.0531
83 | AGACGATG | 0.0313
84 | CATACCAG | -0.0446
85 | ACGTACGG | 0.354
86 | ATCTTCCG | 0.168
87 | ACTCTATA | 0.0319
88 | GGGTCGGA | 0.0691
89 | GGCAACAA | 0.0296
90 | CCTAGATA | -0.0107
91 | AATACGGG | 0.229
92 | CGGAAGCC | -0.0575
93 | TCAGCGGA | -0.0114
94 | ATCGTCCG | -0.101
95 | AATCGCAA | 0.0942
96 | GACGTTAA | 0.154
97 | GGTATGGA | -0.146
98 | CGTACGAA | 0.444
99 | CGTTCAAG | 0.407
100 | GAAGTGCA | -0.153

Row | Sequence | PBM E-score
101 | ATCGTAGG | 0.165
102 | AATATACG | 0.465
103 | GAAGGCGC | -0.132
104 | AGATACGA | 0.454
105 | AAACGTAT | 0.328
106 | CACGAAAG | -0.0189
107 | ATATACGA | 0.492
108 | AAGATTGA | -0.156
109 | GACGAGAC | 0.0394
110 | GCACGAGA | 0.0181
111 | AATGGAGT | -0.266
112 | TAAAATCA | 0.0046
113 | GCTCGTGA | 0.00182
114 | CACGACTA | -0.0651
115 | AGCTCGAT | -0.0109
116 | CCCGTAAA | 0.381
117 | CGTATCAG | 0.381
118 | ACGAACGC | 0.323
119 | AACTAGTA | -0.0317
120 | AACGAGAT | 0.417
121 | CGTTTAGA | 0.466
122 | CCTTTACC | -0.191
123 | TCGGTGCA | -0.104
124 | CGTTTGGA | 0.428
125 | TAAGGCCA | -0.013

Row | Sequence | PBM E-score
126 | ACCGAAAT | 0.141
127 | GACGTAAC | 0.0258
128 | CCCAGCCC | -0.217
129 | CTACGAGC | 0.393
130 | ACAATCCT | -0.183
131 | ACGAGTAA | 0.348
132 | CCAACGAC | 0.0191
133 | CGTTTATA | 0.45
134 | GCTGCAAC | -0.107
135 | CCATACGC | 0.322
136 | CAAACGTA | 0.259
137 | ACGACAGT | 0.37
138 | GTGGATAA | -0.151
139 | TAGTAAAA | 0.0664
140 | GTTCGTAA | 0.424
141 | AGTACCAA | -0.0772
142 | AGTAAACG | 0.442
143 | CTCGGTTA | 0.381
144 | ACCAGGAC | -0.0418
145 | ACGAACGG | 0.387
146 | AGTACGTA | 0.27
147 | AAGAGGTC | -0.186
148 | CCCATACC | 0.0537
149 | AGGGTCCC | -0.229
150 | CGTGCGAA | 0.214

Row | Sequence | PBM E-score
151 | CTATAATA | -0.055
152 | GCTACGAC | 0.379
153 | TTGCCCAA | -0.0249
154 | CACGACAC | 0.114
155 | AACGTCGA | 0.202
156 | CTTGACTC | -0.0404
157 | CCGTTTCA | 0.159
158 | CCGACAGG | -0.0268
159 | AGACGACC | 0.132
160 | CCCCATAC | 0.174
161 | CGACGATA | 0.169
162 | CGCAACGC | 0.0437
163 | ATCGTAAG | 0.354
164 | GAACGATA | 0.402
165 | CTATCGTC | -0.0375
166 | ATCAATCA | 0.0322
167 | AGACGGCC | -0.222
168 | AACGATTC | 0.393
169 | ACGATACG | 0.391
170 | GGTCGCAC | 0.138
171 | CCGTTTCG | 0.255
172 | AAGAAGGC | -0.216

Source: the supplement of paper PMC3334620
